# Source: PubChem BioAssay (National Center for Advancing Translational Sciences (NCATS))
# The list is not random: actives were taken first. Their share in the collection is about 0.9%.
# B2AR arrestin: qHTS assay of beta-arrestin-biased ligands of beta2-adrenergic receptor. 330,000 compounds, 0.02% hits. Potency, µM (highest dose often 46.1 µM), without a hit: at the top dose activation, usual class: activators. beta-arrestin recruitment to beta2AR, cell-based reporter. AID 492947, 2010;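 further: potency means the concentration at half of the fitted maximal effect; 0% = DMSO controls and full agonism = EC100 isoproterenol or metaproterenol; nearly all actives have a fitted effect of over 65% in size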
# L3MBTL1 inh: qHTS Assay for the Inhibitors of L3MBTL1; AID 485360, 2010; Potency, µM (titrated, usually from 57.1 µM), without a hit: at the top dose activity, negative = inhibition, most hits filed as inhibitors; AlphaScreen L3MBTL1–H3K9me1 peptide binding; 230,000 compounds, 0.66% hits; further: potency means the concentration at half of the fitted maximal effect; nearly all actives have a fitted effect of over 60% in size
# Target sequence (Q9Y468 whole entry, looked up): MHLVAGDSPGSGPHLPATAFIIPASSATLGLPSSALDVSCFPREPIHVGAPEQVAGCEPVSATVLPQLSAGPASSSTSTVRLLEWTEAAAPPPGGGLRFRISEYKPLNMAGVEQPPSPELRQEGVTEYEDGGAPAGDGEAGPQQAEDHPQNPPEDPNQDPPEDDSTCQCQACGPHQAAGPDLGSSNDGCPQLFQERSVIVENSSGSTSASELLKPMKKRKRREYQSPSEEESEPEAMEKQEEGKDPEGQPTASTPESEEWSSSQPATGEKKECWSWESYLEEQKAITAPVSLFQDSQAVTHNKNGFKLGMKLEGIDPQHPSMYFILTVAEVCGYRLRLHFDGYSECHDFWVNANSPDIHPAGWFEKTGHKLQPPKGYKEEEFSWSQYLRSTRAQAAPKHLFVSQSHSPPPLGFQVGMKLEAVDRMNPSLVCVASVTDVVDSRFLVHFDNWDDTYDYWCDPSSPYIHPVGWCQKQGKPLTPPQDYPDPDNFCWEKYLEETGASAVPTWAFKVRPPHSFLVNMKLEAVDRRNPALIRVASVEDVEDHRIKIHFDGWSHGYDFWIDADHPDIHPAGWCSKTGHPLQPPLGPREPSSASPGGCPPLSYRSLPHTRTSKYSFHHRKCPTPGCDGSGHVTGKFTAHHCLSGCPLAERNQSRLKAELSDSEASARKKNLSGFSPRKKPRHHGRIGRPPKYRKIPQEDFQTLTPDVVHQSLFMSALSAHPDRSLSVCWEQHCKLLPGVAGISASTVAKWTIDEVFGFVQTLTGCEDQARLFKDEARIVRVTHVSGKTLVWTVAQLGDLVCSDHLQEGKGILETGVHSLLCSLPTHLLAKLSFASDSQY
#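 AlphaScreen assay: L3MBTL1 (50 nM final) was preincubated 30 min at room temperature with biotinylated H3(1-15)K9me1 peptide (75 nM final), then 30 min with library compounds; streptavidin donor and nickel chelate acceptor beads (10 ug/mL final) added, 30 min dark.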
# Six1-Eya2 blk: qHTS Assay for Inhibitors of the Six1/Eya2 Interaction; activity change, % (no concentration beside the values); Homeobox protein SIX1 (Homo sapiens) + Protein phosphatase EYA2 (Homo sapiens), …; AlphaScreen GST-Six1/His-Eya2 binding, biochemical; stronger effect = lower value; 360,000 compounds, 0.56% hits; in the data active means activity change below about -65%; inconclusive means mostly about -30% to -63%
#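 Six1/Eya2 binding was read as AlphaScreen signal after compounds were pinned into GST-Six1 plus His-tagged Eya2 (5X stock 250/500 nM) in pH 8.0 Tris/NaCl/TCEP buffer, beads added, then incubated 1 h, 37 C, dark.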
# CtBP-E1A inh: qHTS Assay for Inhibitors of the CtBP/E1A Interaction. activity change, % (test concentration not listed). 340,000 compounds, 0.49% hits. AlphaScreen GST-E1A/His-CtBP binding, 1536-well; stronger effect = lower value; in the data active means activity change below about -65%; inconclusive means mostly about -30% to -63%
#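 Protein mix (5X: 125 nM each GST-E1A, His-CtBP) was incubated with pinned compound 2 h at 37 deg C in dark, in 50 mM Tris pH 8.0 buffer with 300 mM NaCl. Glutathione donor and nickel acceptor beads followed; AlphaScreen signal read after 1 h.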
# Eya2 inh: qHTS Assay for Inhibitors of the Phosphatase Activity of Eya2. Protein phosphatase EYA2 (Homo sapiens), O00167. recombinant Eya2, OMFP fluorescence dephosphorylation (OMFP is methylfluorescein phosphate). Potency, µM (doses to about 76.9 µM), inactives show at the highest dose activity, negative = inhibition, actives largely listed as inhibitors. 330,000 compounds, 0.006% hits. AID 488837, 2010; further: potency means the concentration at half of the fitted maximal effect
#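 Eya2 protein (added as 0.2 uM solution) was preincubated with compound for 10 min at ambient temperature in 50 mM HEPES pH 7.5, 50 mM NaCl, 5 uM MgCl2, 0.05% BSA, 1 mM DTT. OMFP (added at 50 uM) then reacted 10 min; fluorescence read at 485/525 nm.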
# The depositor's hits bear a star; u = inconclusive; x = no result given; [ ] = dose if it differs, or a comment. Unless noted, the call rests on the fitted dose curve; in most records, active means well fitted curve in the direction sought with a large enough effect; inconclusive means small, poorly fitted or top-dose-only effect, or another doubt; inactive means no such curve, though single readings can be large; an effect the other way counts as inactive or inconclusive. Unless noted, on the % scale 0 is the no-effect control and ±100 the full control effect.
SMILES,B2AR arrestin,L3MBTL1 inh,Six1-Eya2 blk,CtBP-E1A inh,Eya2 inh
Cc1ccc(O)c(NC(=O)CSc2n[nH]c(-c3ccccc3)n2)c1,0%,x,-3,-2,-10%
O=C(O)c1ccnc2c(O)cccc12,0%,13µM*,x,x,-21%
Cc1cccn2c(=O)c3cc(C(=O)NC4CCCC4)c(=N)n(CCCN4CCOCC4)c3nc12,0%,x,-11,-17,-16%
O=c1c(-c2c(O)cc(O)c3c(=O)cc(-c4ccc(O)cc4)oc23)c(-c2ccc(O)cc2)oc2cc(O)cc(O)c12,-1%,x,-68*,-16,-25%
COc1cccc(/C=N/NC(=O)c2c(C)nc3ccc(Br)cn23)c1O,1%,x,-92*,-91*,-2%
CN(C1=C(N2CCOCC2)C(=O)c2ccccc2C1=O)c1ccccc1,-1%,25µM*,-82*,u,-8%
O=C1NC[C@H](CCCCN2C[C@@H](Cc3ccccc3)N(CC3CCCCC3)C(=O)C2=O)N(CCC2CCCCC2)C1=O,x,x,-3,2,x
CC(C)C(N)c1csc(Nc2ccc(C(=O)NCCCO)cn2)n1 (stereo unspecified),x,x,u,-75*,x
O=C(N/N=C/c1ccccn1)c1ccncc1,0%,x,-75*,x,0%
O=C(OCC(=O)N1CCc2ccccc21)c1ccc([N+](=O)[O-])o1,-4%,-3%,-7,x,-5%
CC(C)(C)c1ccc(/C=N/Nc2nncn2N)cc1,0%,-6%,-12,-18,-11%
CCC(=O)NC(c1ccco1)c1cc(Cl)c2cccnc2c1O (stereo unspecified),11%,-28%,-80*,-90*,7%
Cc1cc(C)cc(-c2nnc(SCC(=O)Nc3cc(C)on3)o2)c1,0%,-1%,u,-65*,25%
O=C1NN(c2ccccc2)C(=O)/C1=C/c1ccc(-c2ccc(Cl)c(C(=O)O)c2)o1,0%,x,-11,1,-6%
COc1ccc(N(CC(=O)Nc2cc(C)ccc2C)S(=O)(=O)c2c(C)[nH]c(=O)[nH]c2=O)cc1,0%,x,-9,-26,-1%
CCOc1cc(/C=N/NC(=O)CN(CCc2ccccc2)S(=O)(=O)c2ccc(NC(C)=O)cc2)ccc1O,-1%,-10%,-75*,0,-10%
COc1cc(OC)c(NC(=O)CN(C)S(=O)(=O)c2ccc(-c3ccc(=O)[nH]n3)s2)cc1Cl,0%,x,-71*,x,-6%
NC(=O)c1cc([N+](=O)[O-])ccc1NCC1CCCCC1,0%,-5%,-14,-13,-3%
CCOC(=O)c1c(NC(=O)COC(=O)CCOc2ccccc2C)sc(C(=O)NC)c1C,0%,-11%,7,-5,19%
O=C(CN1CCCC1)N/N=C/c1c(O)ccc2ccccc12,0%,u,-90*,-91*,12%
O=C(Oc1cccc(C(=S)N2CCOCC2)c1)c1ccc([N+](=O)[O-])cc1[N+](=O)[O-],0%,x,-69*,5,-4%
CCNc1nc(NCC)nc(-n2nc(C)cc2C)n1,7.9µM*,-19%,-3,11,1%
Cc1c(OCc2ccc(C(=O)O)cc2)ccc2c(-c3ccccc3)cc(=O)oc12,0%,1%,-74*,1,7%
Cc1nc(N/N=C/c2ccc(O)cc2)c2cnn(-c3ccccc3)c2n1,0%,6%,u,-76*,-8%
C/C(C/C(C)=C1/SC(=S)NC1=O)=C1\SC(=S)NC1=O,1%,x,-71*,u,10%
SMILES,B2AR arrestin,L3MBTL1 inh,Six1-Eya2 blk,CtBP-E1A inh,Eya2 inh
CCN(CC)C(=O)CSc1nc2ccccc2c(=O)n1-c1cccc(OC)c1,0%,x,0,0,-4%
O=C(COC(=O)Cn1[nH]c(=O)c2ccccc2c1=O)NNC(=O)c1ccc(Br)cc1,0%,0%,-2,7,-4%
CN1CCN(C(=O)C2CCC(=O)N(CCc3cccc(F)c3)C2)CC1 (stereo unspecified),-1%,x,4,-4,8%
Cc1c(C(=O)Oc2cccc3cccnc23)cccc1[N+](=O)[O-],u,x,-88*,2,0%
O=C(NN=Cc1c(O)ccc2ccccc12)C1CC1,x,x,u,-69*,x
NC(=O)c1c(NC(=O)c2ccc(N3C(=O)CCC3=O)cc2)sc2c1CCCC2,0%,-3%,-68*,x,6%
O=C(c1ccccc1)c1nn(-c2ccc(Cl)cc2)c(=O)cc1C(F)(F)F,0%,-10%,-15,u,-16%
CC(=O)Nc1cccc(NC(=O)CSc2nn3c(=O)c(C)nnc3s2)c1,0%,x,-73*,-88*,-3%
CCCCN1CC(N2CCCCC2)CS1(=O)=O (stereo unspecified),x,x,0,7,x
COc1ccc(OC)c(C(=O)COC(=O)COc2ccccc2F)c1,0%,4%,5,10,-27%
COC(=O)c1ccc(/C=C2\CCn3c2nc2cc(C(=O)O)ccc2c3=O)cc1,0%,x,-66*,u,-4%
COc1ccc(/C(C)=N/Nc2ccc(F)cc2F)c(O)c1,0%,24%,1,-73*,-2%
CCOC(=O)N1CCN(C(C(=O)NC2CCCC2)c2cccc(OC)c2OC)CC1 (stereo unspecified),x,x,0,-3,x
CCc1ccc(/C(C)=N/NC(=O)c2ccccn2)cc1,0%,-19%,-6,5,-5%
CCOC(=O)C1(O)CC(C)=NN1C(=O)c1cccc(Cl)c1 (stereo unspecified),u,-10%,-5,1,5%
COc1cc(/C=C(\C#N)c2ccccn2)cc(OC)c1O,1%,x,-5,-9,20%
CCOC(=O)c1ccc(N2N=C(C)/C(=C/C=C/c3ccco3)C2=O)cc1,0%,32µM*,-1,5,-1%
Cc1ccccc1N(C(=O)CNC(=O)c1ccco1)C(C(=O)NC1CCCCC1)c1cccnc1 (stereo unspecified),0%,x,6,13,3%
Cc1c(CC(=O)O)c(=O)oc2c(C)c3occ(-c4ccc(F)cc4)c3cc12,-1%,x,-29,-72*,u
Cc1c(NC(=S)N/N=C/c2ccc(Br)cc2)c(=O)n(-c2ccccc2)n1C,-1%,x,-2,2,-26%
O=C(COC(=O)c1ccccc1)Nc1ncc([N+](=O)[O-])s1,0%,3.5µM*,u,-3,8%
Cc1ccccc1-c1nn[nH]n1,0%,x,4,9,15%
